Source: publication PMC5540273 (PLoS ONE, 2017)

Assays:
Conditions in all cases: concentration: 1 μM,replicates: in singlicate; n = 1
IKK-alpha = tested on: T1, IKK-alpha
T1 construct: gene CHUK

IKK-beta = tested on: T2, IKK-beta
T2 construct: gene IKBKB

IKK-epsilon = tested on: T3, IKK-epsilon
T3 construct: gene IKBKE

INSRR = tested on: INSRR
INSR = tested on: INSR
IRAK1 = tested on: IRAK1
IRAK3 = tested on: IRAK3
IRAK4 = tested on: IRAK4
ITK = tested on: ITK
[1] = tested on: JAK1(JH1domain-catalytic)
[2] = tested on: JAK1(JH2domain-pseudokinase)
[3] = tested on: JAK2(JH1domain-catalytic)
[4] = tested on: JAK3(JH1domain-catalytic)
JNK1 = tested on: T4, JNK1
T4 construct: gene MAPK8

JNK2 = tested on: T5, JNK2
T5 construct: gene MAPK9

JNK3 = tested on: T6, JNK3
T6 construct: gene MAPK10

KIT-autoinhibited = tested on: KIT-autoinhibited
KIT = tested on: KIT
LATS1 = tested on: LATS1
LATS2 = tested on: LATS2
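Further: KINOMEscan kinase panel screen.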

SMILES	%Inh (IKK-alpha) [%]	%Inh (IKK-beta) [%]	%Inh (IKK-epsilon) [%]	%Inh (INSRR) [%]	%Inh (INSR) [%]	%Inh (IRAK1) [%]	%Inh (IRAK3) [%]	%Inh (IRAK4) [%]	%Inh (ITK) [%]	%Inh [1] [%]	%Inh [2] [%]	%Inh [3] [%]	%Inh [4] [%]	%Inh (JNK1) [%]	%Inh (JNK2) [%]	%Inh (JNK3) [%]	%Inh (KIT-autoinhibited) [%]	%Inh (KIT) [%]	%Inh (LATS1) [%]	%Inh (LATS2) [%]
CCn1c(-c2nonc2N)nc2cncc(CNC3CCNCC3)c21.Cl [SB-747651]	39	27	5	0	14	56	0	41	9	15	0	19	0	25	6	3	0	0	0	53
Cc1cccc(-c2nc(Nc3ccncc3)c3sccc3n2)n1 [GW869641]	32	22	0	5	31	18	0	0	12	0	90.2	67	57	46	85	94.6	21	22	11	33
Cc1ccc(Nc2ccnc(Nc3ccc4c(c3)CS(=O)(=O)C4)n2)cc1O.Cl [GW579362]	62	87	91	22	53	99.1	91	87	38	92.4	99.1	99.1	98.2	98.4	87	95.1	41	99.8	0	21
c1ccc(Oc2ccc(Nc3ccnc4ccc(-c5ccccn5)cc34)cc2)cc1 [GW407034]	9	14	11	0	5	22	13	25	13	22	0	22	0	20	16	18	0	45	1	0
O=c1[nH]cc(-c2ccc(O)cc2)c2sc(-c3ccncc3)cc12 [GSK1033723]	0	0	9	0	100	59	1	5	0	35	0	33	51	0	0	0	0	27	0	24
CCNCC(Cc1ccccc1)NC(=O)c1cc(Br)c(-c2ccnc3[nH]ccc23)s1.Cl.Cl (stereo not drawn) [GSK1383280]	3	33	19	0	0	42	36	17	14	36	0	82	87	33	10	1	0	50	43	82
CN(c1cccc(CNc2nc(Nc3ccc4c(c3)CC(=O)N4)ncc2C(F)(F)F)c1)S(C)(=O)=O	24	14	19	21	48	48	22	0	26	43	79	98.1	100	40	31	35	31	57	29	24
COC(=O)c1cccc(NC(=O)NC2CCN(c3ccnc(NCc4ccc(F)cc4)n3)CC2)c1 [GSK1379860]	26	8	0	0	0	0	0	12	15	8	0	6	0	7	23	3	0	7	0	0
C[C@@H]1CCN(C(=O)N2CCCC2)C[C@@H]1N(C)c1ncnc2[nH]ccc12	23	19	17	12	0	6	8	0	0	99.6	31	100	99.6	14	8	3	23	0	0	10
CC(=O)Nc1ccc(-c2cc3ncnc(SCC(=O)O)c3s2)cc1	0	0	0	10	0	78	52	0	2	0	7	0	17	7	0	0	26	79	0	20
O=C(NOCC1CC1)c1cc(Br)c(F)c(F)c1Nc1ccc(I)cc1Cl	0	0	0	0	0	0	0	0	2	7	39	0	0	12	0	0	0	13	14	0
CS(=O)c1ccc(-c2coc3ccc(-c4n[nH]c(=O)o4)cc23)cc1 (stereo not drawn)	8	0	0	1	17	55	0	28	0	1	3	23	23	23	20	16	0	0	11	21
FC(F)(F)c1cc(Br)cc(Nc2nccc(-c3cnn4ncccc34)n2)c1 [GW810578]	13	9	0	11	8	92	58	0	0	3	80	0	0	0	5	1	63	100	0	6
CS(=O)(=O)Nc1ccc(-c2ccnc3[nH]ccc23)cc1 [GSK993273]	89	99.1	34	0	0	61	49	24	13	70	9	97.7	97.1	49	27	28	0	59	42	82
CC(C)c1nc(-c2cccc(NS(=O)(=O)c3ccccc3)c2)c(-c2ccnc(Nc3ccc4c(c3)CN(C)CC4)n2)s1 [GSK1649598]	2	15	42	0	35	65	10	16	47	25	0	20	75	84	87	94	21	99.9	6	27
O=C(Nc1n[nH]c2cc(-c3ccco3)ccc12)C1CC1 [SB-737447]	0	0	0	5	2	0	0	0	0	2	63	27	30	38	17	32	7	23	0	10
Cn1cc(-c2cccc3c(N)c(C(N)=O)nnc23)cn1	28	39	0	9	19	31	9	17	15	9	61	32	38	14	5	8	16	5	3	0
C[C@@H]1CNc2c(sc3ccc4nc(-c5ccncc5)ccc4c23)C(=O)N1	14	0	0	0	0	78	42	0	0	0	64	0	78	0	0	0	7	34	0	24
